Data from PubChem BioAssay (EPA / NIEHS).
Activity calls are given as the source filed them. Rule for the calls: active = hit-call score of the fitted dose curve at least 0.9, where 1 is the maximum; inactive = score below 0.9.

Assays:
[1] = target: Transcriptional activator Myb (Homo sapiens) (UniProt P10242); assay: ATG_Myb_CIS: Attagene CIS-FACTORIAL HepG2 Assay for human Myeloblastosis (Myb) Proto-Oncogene Transcription Factor (AID 2282986); conditions: HepG2 Attagene CIS-FACTORIAL Myb reporter transcription; actives raise or lower the signal
Procedure, shortened: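 Steps: transfect HepG2 with cis-regulated reporter units; dose with chemical for 24 h; isolate RNA, reverse-transcribe, PCR-amplify and FAM-label reporter sequences; digest with HpaI; resolve by capillary electrophoresis. Activity fitted in both directions relative to DMSO.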

[2] = target: Nuclear respiratory factor 1 (Homo sapiens) (UniProt Q16656); assay: ATG_NRF1_CIS: Attagene CIS-FACTORIAL HepG2 Assay for human Nuclear Respiratory Factor 1 (NRF1) Orphan Gene (AID 2282987); conditions: HepG2 NRF1 cis-element reporter, Attagene multiplex; actives raise or lower the signal
Procedure, shortened: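 Fluorescence intensity of labelled reporter cDNA fragments, resolved by capillary electrophoresis, served as readout for NRF1 cis-element activity. Transiently transfected HepG2 cells were dosed for 24 hours; activity in either direction was fitted against DMSO negative control.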

[3] = ATG_NFI_CIS: Attagene CIS-FACTORIAL HepG2 Assay for human Nuclear Factor I (NFI) (AID 2282989); conditions: HepG2 cis-regulatory reporter, NFI response element transcription; actives raise or lower the signal
Procedure, shortened: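 Transient MRTU transfection of HepG2 → 24 h chemical dosing → total RNA, oligo(dT) RT → PCR, 6-FAM primer extension, HpaI cut → capillary electrophoresis. Endpoint fitted bidirectionally relative to DMSO.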

[4] = target: Myc proto-oncogene protein (Homo sapiens) (UniProt P01106); assay: ATG_Myc_CIS: Attagene CIS-FACTORIAL HepG2 Assay for human Myelocytomatosis (Myc) Proto-Oncogene Transcription Factor (AID 2282990); conditions: HepG2, Attagene cis-reporter transcription factor activity; actives raise or lower the signal
Procedure, shortened: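 DMSO-normalised, bidirectionally fitted reporter mRNA signal. HepG2 cells transfected with cis reporter constructs, treated 24 h; transcripts detected by RT-PCR, 6-FAM primer extension and CE.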

[5] = ATG_NF_kB_CIS: Attagene CIS-FACTORIAL HepG2 Assay for human Nuclear Factor Kappa B (NF-kB) (AID 2282991); conditions: HepG2 Attagene cis-factorial NF-kB reporter mRNA; actives raise or lower the signal
Procedure, shortened: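 Endogenous transcription factor activity in HepG2 was captured via cis-regulated reporter constructs; after 24 h dosing, reporter mRNA was reverse-transcribed, amplified, fluorescently labelled and sized by capillary electrophoresis, with activity fitted bidirectionally relative to DMSO.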

[6] = ATG_NRF2_ARE_CIS: Attagene CIS-FACTORIAL HepG2 Assay for human Nuclear Factor Erythroid 2 Related Factor 2 (NFR2) response to Antioxidant Response Elements (ARE) (AID 2282992); conditions: HepG2 Attagene ARE/NRF2 reporter, transcription factor activity; actives raise or lower the signal;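 for AC50: reporter mRNA level measured by RT-PCR and capillary electrophoresis fluorescence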
Procedure, shortened: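 Cis-factorial assay: transfected HepG2 reporter library, 24 h dosing, mRNA readout via RT-PCR/CE; DMSO-referenced bidirectional analysis.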

[7] = target: Cellular tumor antigen p53 (Homo sapiens) (UniProt P04637); assay: ATG_p53_CIS: Attagene CIS-FACTORIAL HepG2 Assay for human p53 Transcription Factor (AID 2282994); conditions: HepG2 p53 cis-element reporter, Attagene mRNA; actives raise or lower the signal
Procedure, shortened: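 Using HepG2 hepatoma cells carrying cis-acting multiplexed reporters, mRNA induction is detected after a 24 h exposure. Gain- and loss-of-signal responses are fitted relative to DMSO-treated cells.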

[8] = ATG_Oct_MLP_CIS: Attagene CIS-FACTORIAL HepG2 Assay for human Octamer-Binding Transcription Factor (Oct) (AID 2282993); conditions: HepG2 Attagene cis-factorial Oct reporter, mRNA; actives raise or lower the signal
Procedure, shortened: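 Transient MRTU transfection of HepG2 → 24 h compound treatment → RNA isolation, reverse transcription, PCR → 6-FAM primer extension, HpaI digest → capillary electrophoresis. Activity fitted both directions against DMSO.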

[9] = BSK_3C_TissueFactor: BioMAP Diversity Plus: 3C Assay for Tissue Factor Biomarker Activity (AID 2282997); conditions: BioMAP 3C HUVEC, tissue factor biomarker readout; actives raise or lower the signal
Procedure, shortened: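 ELISA read-out of Tissue Factor levels on human umbilical vein endothelium collected 24 h after chemical dosing. Gain or loss of signal was fitted relative to DMSO.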

[10] = BSK_3C_uPAR: BioMAP Diversity Plus: 3C Assay for Urokinase-type plasminogen activator receptor (uPAR) Biomarker Activity (AID 2282998); conditions: BioMAP 3C HUVEC, uPAR biomarker ELISA; actives raise or lower the signal
Procedure, shortened: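 ELISA readout of uPAR on human vascular endothelium (umbilical vein primary cells), taken 24 h after chemical dosing. Increases and decreases are both fitted relative to DMSO vehicle.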

Sequence of Nuclear respiratory factor 1 (Homo sapiens) (Q16656 whole entry, looked up, the tested form may be a part): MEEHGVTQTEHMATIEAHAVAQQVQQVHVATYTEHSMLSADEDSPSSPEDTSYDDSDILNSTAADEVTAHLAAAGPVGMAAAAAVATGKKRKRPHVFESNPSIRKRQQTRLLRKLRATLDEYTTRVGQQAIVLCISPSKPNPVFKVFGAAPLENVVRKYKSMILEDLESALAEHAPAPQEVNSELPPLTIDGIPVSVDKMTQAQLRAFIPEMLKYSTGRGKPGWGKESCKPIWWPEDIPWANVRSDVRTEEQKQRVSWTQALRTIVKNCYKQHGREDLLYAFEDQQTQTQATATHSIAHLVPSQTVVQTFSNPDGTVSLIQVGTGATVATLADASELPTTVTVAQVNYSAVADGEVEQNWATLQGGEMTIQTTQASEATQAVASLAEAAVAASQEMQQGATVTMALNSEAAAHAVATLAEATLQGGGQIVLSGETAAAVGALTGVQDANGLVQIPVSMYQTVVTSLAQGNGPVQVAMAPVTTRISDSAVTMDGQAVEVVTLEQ
Sequence of Transcriptional activator Myb (Homo sapiens) (P10242 whole entry, looked up): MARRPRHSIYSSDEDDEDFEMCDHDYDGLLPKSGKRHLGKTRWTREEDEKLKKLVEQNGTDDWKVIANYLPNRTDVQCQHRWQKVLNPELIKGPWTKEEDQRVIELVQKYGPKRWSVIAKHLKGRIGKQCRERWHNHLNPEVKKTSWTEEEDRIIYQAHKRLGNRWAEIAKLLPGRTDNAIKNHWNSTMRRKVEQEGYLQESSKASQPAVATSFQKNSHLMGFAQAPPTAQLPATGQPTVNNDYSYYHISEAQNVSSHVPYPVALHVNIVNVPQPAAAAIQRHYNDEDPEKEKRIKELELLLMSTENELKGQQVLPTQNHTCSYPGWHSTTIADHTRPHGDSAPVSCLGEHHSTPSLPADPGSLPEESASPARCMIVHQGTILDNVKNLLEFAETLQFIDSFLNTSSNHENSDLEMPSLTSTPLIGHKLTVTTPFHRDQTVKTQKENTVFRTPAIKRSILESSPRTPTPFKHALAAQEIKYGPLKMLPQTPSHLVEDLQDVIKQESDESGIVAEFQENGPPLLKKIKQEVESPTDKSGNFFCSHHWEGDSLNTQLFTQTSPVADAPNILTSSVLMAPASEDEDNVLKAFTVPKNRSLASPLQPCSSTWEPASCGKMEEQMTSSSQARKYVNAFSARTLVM
Sequence of Myc proto-oncogene protein (Homo sapiens) (P01106 whole entry, looked up): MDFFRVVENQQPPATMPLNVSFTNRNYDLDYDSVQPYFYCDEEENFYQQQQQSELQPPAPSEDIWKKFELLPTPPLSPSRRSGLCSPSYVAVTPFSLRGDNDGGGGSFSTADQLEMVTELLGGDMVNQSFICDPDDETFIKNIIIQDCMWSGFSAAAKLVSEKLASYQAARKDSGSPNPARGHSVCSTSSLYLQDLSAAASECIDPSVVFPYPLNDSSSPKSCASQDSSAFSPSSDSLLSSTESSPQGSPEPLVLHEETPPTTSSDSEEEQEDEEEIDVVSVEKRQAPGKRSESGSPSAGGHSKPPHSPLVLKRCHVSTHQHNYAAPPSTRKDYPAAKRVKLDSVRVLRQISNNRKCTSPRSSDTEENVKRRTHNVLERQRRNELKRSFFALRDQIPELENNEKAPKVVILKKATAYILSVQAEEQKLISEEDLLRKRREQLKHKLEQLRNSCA
Sequence of Cellular tumor antigen p53 (Homo sapiens) (P04637 whole entry, looked up): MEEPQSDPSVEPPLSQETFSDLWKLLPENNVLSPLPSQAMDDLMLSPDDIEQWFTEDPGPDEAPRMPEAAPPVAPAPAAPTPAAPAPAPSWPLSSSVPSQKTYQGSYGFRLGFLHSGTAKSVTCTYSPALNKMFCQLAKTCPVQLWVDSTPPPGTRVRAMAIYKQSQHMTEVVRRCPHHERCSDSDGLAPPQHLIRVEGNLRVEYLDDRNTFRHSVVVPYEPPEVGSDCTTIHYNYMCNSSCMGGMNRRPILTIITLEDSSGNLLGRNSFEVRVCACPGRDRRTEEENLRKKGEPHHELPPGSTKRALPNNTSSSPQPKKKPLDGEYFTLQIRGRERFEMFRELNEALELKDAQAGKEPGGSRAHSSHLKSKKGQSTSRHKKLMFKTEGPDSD

Row | SMILES | outcome [1] | outcome [2] | outcome [3] | outcome [4] | outcome [5] | outcome [6] | outcome [7] | AC50 [2] | AC50 [6] | outcome [8] | AC50 [9] | outcome [10] | outcome [9] | AC50 [4] | AC50 [10]
1 | O=NN1CCCC1 | inactive | inactive | inactive | inactive | inactive | inactive | inactive | – | – | – | – | – | – | – | –
2 | CCOP(=S)(OCC)SCn1nnc2ccccc2c1=O | inactive | – | inactive | inactive | inactive | – | inactive | 58.6 µM (active) | 1.6 µM (active) | inactive | 10.7 µM (active) | inactive | – | – | –
3 | Nc1ccc([N+](=O)[O-])cc1Cl | inactive | inactive | inactive | inactive | inactive | inactive | inactive | – | – | – | – | inactive | inactive | – | –
4 | CCC1(c2ccccc2)C(=O)N=C(O)NC1=O (stereo not given) | inactive | inactive | inactive | inactive | inactive | inactive | inactive | – | – | – | – | inactive | inactive | – | –
5 | CC(C)(C)N(NC(=O)c1ccc(Cl)cc1)C(=O)c1ccccc1 | inactive | inactive | inactive | inactive | – | inactive | – | – | – | inactive | – | – | – | – | –
6 | c1ccc2c(c1)sc1ccccc12 | inactive | inactive | inactive | inactive | – | inactive | inactive | – | – | inactive | – | inactive | inactive | – | –
7 | CCOP(=S)(S)OCC | inactive | inactive | inactive | inactive | – | – | inactive | – | 67.4 µM (active) | – | – | inactive | inactive | – | –
8 | CCCCOCC1CO1 (stereo not given) | inactive | inactive | inactive | inactive | – | inactive | inactive | – | – | – | – | – | – | – | –
9 | OCC1CO1 (stereo not given) | inactive | inactive | inactive | inactive | – | inactive | inactive | – | – | – | – | inactive | inactive | – | –
10 | Cc1c([N+](=O)[O-])cc2c(c1[N+](=O)[O-])C(C)(C)CC2(C)C | inactive | inactive | inactive | – | – | inactive | inactive | – | – | inactive | 3.62 µM (active) | – | – | 3.03 µM (active) | 0.87 µM (active)
11 | CCOP(=S)(OCC)SCSc1ccc(Cl)cc1 | inactive | inactive | inactive | inactive | inactive | – | – | – | 29.6 µM (active) | – | 0.0123 µM (active) | – | – | – | 0.397 µM (active)
12 | CC(Cc1ccc(OCC(=O)O)cc1)NCC(O)c1csc(C(F)(F)F)n1 (stereo not given) | inactive | inactive | inactive | inactive | – | inactive | inactive | – | – | – | – | inactive | inactive | – | –
13 | CC(C)(C)c1ccccc1OP(=O)(Oc1ccccc1)Oc1ccccc1 | inactive | inactive | inactive | inactive | inactive | – | inactive | – | 19.8 µM (active) | – | 20 µM (active) | – | – | – | 20 µM (active)
14 | ClC(Cl)(Cl)c1ccccc1 | inactive | inactive | inactive | inactive | – | inactive | inactive | – | – | inactive | – | inactive | inactive | – | –
15 | CCCN(CCC)c1c([N+](=O)[O-])cc(C(C)C)cc1[N+](=O)[O-] | inactive | inactive | inactive | inactive | – | – | inactive | – | 38.4 µM (active) | inactive | – | – | inactive | – | 33.7 µM (active)
16 | c1ccc2c(c1)Nc1ccccc1S2 | inactive | inactive | inactive | inactive | – | – | inactive | – | 20.6 µM (active) | – | – | inactive | inactive | – | –
17 | O=[N+]([O-])c1ccc(Cl)c(Cl)c1 | inactive | inactive | inactive | inactive | inactive | – | – | – | 100 µM (active) | – | – | inactive | inactive | – | –
18 | CCOS(=O)(=O)OCC | inactive | inactive | inactive | inactive | – | inactive | inactive | – | – | inactive | – | inactive | inactive | – | –
19 | O=C(O)C(Cl)Cl | inactive | inactive | inactive | inactive | – | inactive | – | – | – | inactive | – | inactive | inactive | – | –
20 | CC(C)Nc1ccc(Nc2ccccc2)cc1 | inactive | inactive | inactive | inactive | – | – | inactive | – | 8.92 µM (active) | – | 8.11 µM (active) | – | – | – | 13.2 µM (active)
